The text below walks through data of PubChem BioAssay (NCI).

Where “and” joins values, the source holds several entries; their conditions need not be identical. Equal values may be shown once. The panel holds about 79,000 compounds, 15% with a hit somewhere; the sample as a whole holds those more often. A number with no mark means an inactive call. Calls of active or inactive are those of the source. No stated cut-off is given here; in the data, active means growth inhibition above about 70%; inactive means the rest.

Assay [1] is described as follows: NCI Yeast Anticancer Drug Screen. Data for the rad50 strain (AID 155).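 Further: 0% = growth of vehicle-only cultures of the same strain.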 The note with it: S. cerevisiae rad50 strain growth inhibition, active compounds read high; at 50.0 µM unless noted. The method, boiled down:
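DNA repair mutant yeast, compound exposure, growth read-out; inhibition is taken relative to vehicle.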

Assay [2] in a line: NCI Yeast Anticancer Drug Screen. Data for the mec2-1 strain (AID 157). The note with it: S. cerevisiae mec2-1 strain, active compounds read high; at 50.0 µM unless noted. In outline:
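Test agents were screened against the mec2-1 yeast strain, with defined DNA repair or cell cycle alteration. Growth was scored as inhibition against vehicle-only controls.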

Assay [3] is described as follows: NCI Yeast Anticancer Drug Screen. Data for the sgs1 mgt1 strain (AID 161).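 Further: 0% = growth of cultures given vehicle only.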 Conditions: S. cerevisiae sgs1 mgt1 strain, active compounds read high; at 50.0 µM unless noted. The method, boiled down: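 Mutant yeast exposed to compound; growth scored against vehicle-only wells.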
The nature of assay [4]: NCI Yeast Anticancer Drug Screen. Data for the cln2 rad14 strain (AID 165).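 Further: 0% = growth equal to vehicle treated cultures.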 Conditions: S. cerevisiae cln2 rad14 strain, active compounds read high; at 50.0 µM unless noted. The method, boiled down: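 Growth of compound-exposed yeast (cln2 rad14 genotype) measured and expressed as inhibition relative to vehicle.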
The nature of assay [5]: NCI Yeast Anticancer Drug Screen. Data for the bub3 strain (AID 167). The note with it: S. cerevisiae bub3 mutant strain, active compounds read high; at 50.0 µM unless noted. In outline: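 In this screen, a yeast mutant lacking normal mitotic checkpoint function is challenged with compound. Relative growth versus vehicle gives the inhibition value.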
Assay [6] in a line: NCI Yeast Anticancer Drug Screen. Data for the mlh1 rad18 strain (AID 175). Conditions: S. cerevisiae mlh1 rad18 strain growth inhibition, active compounds read high; at 50.0 µM unless noted. In outline:
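In this whole-cell yeast screen, a strain with altered DNA damage repair is challenged with compound, and its growth is measured against matched vehicle-treated controls.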

Turning to `O=C1CCCC(=O)N1n1c(Cc2ccc(Cl)cc2)n[nH]c1=O`, the growth inhibition in assay [1] was -31.6%; in assay [2] it was -11.8%; in assay [3], 1.3%; in assay [4] it was 7.5%; in assay [5], -19.6%; in assay [6] it was -1.5%.
For the compound `O=C1C2C3ON(c4ccccc43)C2C(=O)N1c1ccccc1` (stereo not given), the growth inhibition was -0.65% in assay [1]; 21% in assay [2]; 15.4% in assay [3]; 2.4% in assay [4]; 3.6% in assay [5]; -3.55% in assay [6].
As to `Cn1cc(Cc2ccccc2)c(=O)[nH]c1=O`, the growth inhibition in assay [1] is 6.25%; in assay [2], -4.4%; in assay [3] it was 2.05%; in assay [4], -34.6%; in assay [5], -4.85%; in assay [6] it was 7.6%.
On to `CC(CCCCCOC(=O)Nc1ccccc1)OC(=O)Nc1ccccc1` (stereo not given), for which the growth inhibition was 6.2% in assay [1]; -12.3% in assay [2]; -3.1% in assay [3]; 0.75% in assay [4]; 1.15% in assay [5]; 2.6% in assay [6].
For `O=C(NSN1CCOCC1)c1ccccc1`, the growth inhibition in assay [1] is 38.8%; in assay [2], 25.8%; in assay [3], 30%; in assay [4], -45.6%; in assay [5], 2.5%; in assay [6] it was 38%.
In the case of `Brc1ccc(-c2ccccc2)cc1`, the growth inhibition was 28.8% in assay [1]; 17.8% in assay [2]; 17.2% in assay [3]; 15.1% in assay [4]; 8.9% in assay [5]; 21.4% in assay [6].
For `NC(=O)N/N=C/c1ccc([N+](=O)[O-])cc1`, the growth inhibition in assay [1] is 7.35%; in assay [2], -2.6%; in assay [3], -6.55%; in assay [4], -24.1%; in assay [5], 15.9%; in assay [6], -4.2%.
Take `NC(=O)c1ccc(F)cc1`: the growth inhibition is -42.3% in assay [1]; -29.6% in assay [2]; -7.7% in assay [3]; -16.1% in assay [4]; -18.2% in assay [5]; -10.5% in assay [6].
With `C=C1C(=O)C23[C@H](O)C1CC[C@H]2[C@]12COC3(O)[C@@H](O)[C@@H]1C(C)(C)CC[C@@H]2O`, the growth inhibition was 3.65% in assay [1]; -20.6% in assay [2]; 19.8% in assay [3]; -0.6% in assay [4]; -0.5% in assay [5]; -46.1% in assay [6].
Consider `CC1=CC(=O)CC(C)(C)C1`, for which the growth inhibition in assay [1] is 1.45%; in assay [2] it was 5.95%; in assay [3], -1.7%; in assay [4] it was 6.4%; in assay [5], 17.1%; in assay [6], 3.45%.
On to `C=C1C[C@@H](O)C[C@@]2(C)C[C@@H]3OC(=O)C(=C)[C@@H]3C[C@H]12`, for which the growth inhibition in assay [1] is -5.9%; in assay [2], -3%; in assay [3], 16.2%; in assay [4] it was 14.2%; in assay [5] it was -16.6%; in assay [6] it was 19.9%.
Take `CC(=O)OC1c2ccccc2CCCCCCC12OCCO2` (stereo not given): the growth inhibition was -25.1% in assay [1]; -36.4% in assay [2]; -53.2% in assay [3]; 1.8% in assay [4]; -36.3% in assay [5]; -7.25% in assay [6].
As for `Cc1cc[n+]2cc(-c3ccc(/C=N/N=C(N)N)cc3)n(C)c2c1`, the growth inhibition in assay [1] was 22.9%; in assay [2], 33.9%; in assay [3], 18.7%; in assay [4], 28.9%; in assay [5], -8.75%; in assay [6], 29.9%.
Turning to `CN1C(=O)CCC1c1nc2ccccc2[nH]1` (stereo not given), the growth inhibition in assay [1] is 0.15%; in assay [2], 9.95%; in assay [3], -3.05%; in assay [4] it was -17.9%; in assay [5] it was 6.45%; in assay [6] it was 20.4%.
Regarding `COC(=O)N1C=NC2C3(C)C(C)=C(C)C3(C)C21C` (stereo not given), the growth inhibition in assay [1] was 0.35%; in assay [2] it was -3.55%; in assay [3] it was -4.1%; in assay [4] it was -24.9%; in assay [5], -0.4%; in assay [6], -7.45%.
As to `CSc1ccc(C2NC(=O)NC2=O)cc1` (stereo not given), the growth inhibition was -10.2% in assay [1]; -14.6% in assay [2]; -1.95% in assay [3]; -9% in assay [4]; 4.95% in assay [5]; -10.1% in assay [6].
Regarding `CC(=O)N(C)c1ccccc1`, the growth inhibition was -19.2% in assay [1]; -20.9% in assay [2]; -16.4% in assay [3]; -40.5% in assay [4]; -8.45% in assay [5]; -7.55% in assay [6].
In the case of `C[N+]1(Cc2ccco2)CCCCC1`, the growth inhibition is -12.6% in assay [1]; 9.65% in assay [2]; 0.15% in assay [3]; -14.4% in assay [4]; 9% in assay [5]; -6.85% in assay [6].
As for `COC(=O)c1ccccc1CC1Cc2ccc3c(c2C1=O)CCCC3` (stereo not given), the growth inhibition was -1.35% in assay [1]; -65.7% in assay [2]; -13.3% in assay [3]; 5.4% in assay [4]; 17.8% in assay [5]; 3.3% in assay [6].
In the case of `CC1=Nc2ccccc2C12C(c1ccccc1)C(c1ccccc1)C(=O)N1c3ccccc3CC12` (stereo not given), the growth inhibition in assay [1] was -2.25%; in assay [2] it was -16.4%; in assay [3] it was -33.6%; in assay [4], 20.1%; in assay [5] it was -14.3%; in assay [6] it was -1.65%.
On to `ClCCCN(CCCCl)c1ccc(C=Nc2cccc(Cl)c2)c(Cl)c1`, for which the growth inhibition was 91.1% (active) in assay [1]; 76.6% (active) in assay [2]; 95.5% (active) in assay [3]; 85.2% (active) in assay [4]; 81.5% (active) in assay [5]; 93.5% (active) in assay [6].
As to `CCCCCCCCCC(=O)Oc1cccc2c1CC(C[Se]c1ccccc1)C(=O)O2` (stereo not given), the growth inhibition is 2.1% in assay [1]; -0.3% in assay [2]; -0.85% in assay [3]; -3.05% in assay [4]; -2.05% in assay [5]; 5.7% in assay [6].
Take `COC(=O)[C@H]1C2CC[C@@H]3C45C[C@@H](c6ccoc6)O[C@@H]4O[C@@H](O2)C31CCC5C` (stereo not given in full): the growth inhibition in assay [1] is 14.5%; in assay [2], -18.4%; in assay [3] it was 6.35%; in assay [4] it was 5%; in assay [5], -30.1%; in assay [6], 14.9%.
As for `COc1ccc2c(c1)c(C)cc[n+]2C`, the growth inhibition in assay [1] was -3.3%; in assay [2], 8.5%; in assay [3], -5.9%; in assay [4] it was -9.65%; in assay [5] it was -3.05%; in assay [6], -19.3%.
Take `C=C1c2nc3ccccc3n2C=C(c2ccccc2)N1c1ccc(OC)cc1`: the growth inhibition is -6.5% in assay [1]; 15.3% in assay [2]; -9.25% in assay [3]; -5.85% in assay [4]; 17.5% in assay [5]; 7.05% in assay [6].
Regarding `CC(=O)Nc1nnn(C)n1`, the growth inhibition in assay [1] was -4.65%; in assay [2], -5.55%; in assay [3], 0.8%; in assay [4] it was -39.5%; in assay [5], 9.1%; in assay [6], -3.45%.
`NC(N)=Nc1ccc(-c2ccc(N=C(N)N)cc2)cc1`: the growth inhibition in assay [1] was -9.35%; in assay [2], 6.4%; in assay [3] it was 0.85%; in assay [4] it was -22.2%; in assay [5], -24.9%; in assay [6], -7.95%.
For `CC(=O)NNc1nc(C)c(C(/C=C/c2ccc(Cl)cc2)=N/NC(=O)C[N+](C)(C)C)s1`, the growth inhibition in assay [1] is 15.1%; in assay [2], 7.25%; in assay [3], 9.15%; in assay [4] it was 21.8%; in assay [5] it was 21.4%; in assay [6], -0.25%.
In the case of `CCN(CC)CCCC(C)Nc1ncnc2ccccc12` (stereo not given), the growth inhibition in assay [1] was 2.2%; in assay [2], 8.95%; in assay [3], 23.1%; in assay [4], 15.6%; in assay [5] it was -7.3%; in assay [6], -2.25%.
On to `CC(=O)Nc1ccc(S(N)(=O)=O)cc1`, for which the growth inhibition in assay [1] is 16.6% and -34.8%; in assay [2], 15.6% and 8.55%; in assay [3] it was 16.1% and 21.3%; in assay [4], 12% and -4.55%; in assay [5], 1.75% and -3.65%; in assay [6] it was 13.6% and 37%.
Turning to `COC(=O)C(NC(=O)c1ccccc1)C(c1ccc(Cl)cc1)P(=O)(OC)OC` (stereo not given), the growth inhibition in assay [1] is -19.6%; in assay [2], -1%; in assay [3] it was 12%; in assay [4], 22.2%; in assay [5], -7.85%; in assay [6], -17.9%.
As to `CCOC(=O)CSCC(=O)OCC`, the growth inhibition in assay [1] was 3.6%; in assay [2], -9%; in assay [3], -17.2%; in assay [4], 8.45%; in assay [5], -9.4%; in assay [6], -4.65%.
In the case of `Cc1ccc(S(=O)(=O)Oc2ccc(Cl)c(C)c2)cc1`, the growth inhibition is 39.5% and -16.1% in assay [1]; 6% and -11.8% in assay [2]; 35.4% and -25.1% in assay [3]; 14.1% and -74.5% in assay [4]; 38.9% and 14.8% in assay [5]; 17.8% and 5.1% in assay [6].
`OCC1OC(O)C(O)C(O)C1O` (stereo not given): the growth inhibition in assay [1] was 5.05% and 8.6%; in assay [2], 1.75% and 15.1%; in assay [3], -0.95% and -5.85%; in assay [4] it was -19.4% and 16.8%; in assay [5] it was -4.1% and 2.1%; in assay [6], 3.1% and 14.4%.
With `CCCCCCCCCCCCCCCc1ccc(N)c(OC2OC(CO)C(O)C(O)C2O)c1` (stereo not given), the growth inhibition was -2.15% and -16.8% in assay [1]; 6.7% and -18.2% in assay [2]; 8.8% and 8.55% in assay [3]; -8.15% and -28.3% in assay [4]; -5.6% and 0.95% in assay [5]; 18.1% and -0.4% in assay [6].
